Bioassay records: PubChem BioAssay, National Center for Advancing Translational Sciences (NCATS)
HEK293 tox = kills HEK 293 cells; AID 1345083; HEK 293 viability, ATP luminescence (CellTiter-Glo), 48-72 h; 94,000 tested, 6.6% active; Potency, µM (series often up to 115 µM), for the others: at the top dose activity change, negative = cytotoxicity, hits mostly inhibitors; further: nearly all actives have a fitted effect of over 60% in size
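HEK 293 cells at 250 cells/well were exposed to compounds by pintool transfer for 48 or 72 hr at 37 degree Celsius, 5% CO2. Viability was read as ATP-coupled luminescence with CellTiter-Glo after 10 min at room temperature.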
Luciferase inh = Photinus pyralis luciferase inhibition. P08659. purified P. pyralis luciferase, luminescence, biochemical. Potency, µM (highest dose often 115 µM), usual class: inhibitors. 76,000 tested, 2.5% active; further: nearly all actives have a fitted effect of over 65% in size
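Biochemical qHTS: compound (6-point titration) added to 10uM D-luciferin plus 10uM ATP in Tris acetate pH 7.5 buffer with Mg, Tween-20 and BSA, then purified enzyme at 10nM; light output imaged.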
NIH3T3 tox = cytotoxic compounds in NIH 3T3 cells; NIH 3T3 viability, CellTiter-Glo ATP luminescence, 48-72 h; Potency, µM (highest dose often 96.7 µM), for the others: at the highest dose activity change, negative = cytotoxicity, usual class: inhibitors; 94,000 tested, 4.3% active; further: nearly all actives have a fitted effect of over 55% in size
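Cytotoxicity was measured by CellTiter-Glo ATP luminescence after 48 or 72 h compound exposure at 37 °C. Mouse NIH 3T3 fibroblasts were seeded at 400 cells/well and dosed by 23 nL pin transfer.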
NPR1 antag = human Npr1 receptor antagonism; 76,000 tested, 1.6% active; P16066; AID 1347048; HEK293 hNpr1 GloSensor cGMP, ANP-stimulated luminescence; Potency, µM (series often up to 46.3 µM), for the others: top-dose activity change, negative = inhibition, actives largely listed as inhibitors; calls by dose curve; further: nearly all actives have a fitted effect of over 60% in size
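Compound pre-incubated 30 min at room temperature on GloSensor-loaded HEK293 cells stably carrying hNpr1 and the pGS-40F cGMP biosensor. Stimulation uses hNppA at 0.1 nM final; luminescence is taken at baseline and 20 min post-agonist.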
Active calls of the source: *; i = inactive; ? = inconclusive; . = not tested or not shown; [ ] = another dose, or the depositor's remark. Most compounds without a hit are left out; they make up all but 11% or so of the library. Unless noted, the call rests on the fitted dose curve; in most records, active means well fitted curve in the direction sought with a large enough effect; inconclusive means small, poorly fitted or top-dose-only effect, or another doubt; inactive means no such curve, though single readings can be large; an effect the other way counts as inactive or inconclusive. On the % scale 0 is the no-effect control and ±100 the full control effect; potency means the concentration at half of the fitted maximal effect.

SMILES | HEK293 tox | Luciferase inh | NIH3T3 tox | NPR1 antag
O=C(NCCc1ccccc1)C1CCCN(Cc2cccc(-c3ccc(F)cc3F)c2)C1 (centres undefined) | 39.8µM* | . | ? | .
COc1ccc(C(=O)N2CCCN(c3nccc(Nc4ccc(C)cc4)n3)C2)cc1 | 11.2µM* | . | ? | .
CCOC(=O)C1(Cc2ccccc2F)CCCN(C(=O)CCc2c[nH]c3ccccc23)C1 (centres undefined) | 35.5µM* | i | ? | ?
COC(=O)CNC(=O)[C@@H]1CCCN1C(=O)c1cccc(-c2ccccc2OC)c1 | ? | . | -10.7% | .
Cc1cc2cc(-c3c(C)noc3C)nc(-c3ccc(CO)cc3)c2o1 | ? | i | 28.2µM* | -1.9%[70.6 µM]
COc1ccc(CCC(=O)N2CCC3(CC2)CC(CC(=O)N2CCOCC2)CCO3)cc1 (centres undefined) | i | . | -11.0% | .
O=C1NC(=NC2CCCC2)C2(CCCN(Cc3ccc(F)cc3)C2)N1c1cccnc1 (centres undefined) | -24.0% | . | 15.8µM* | .
OC[C@@H]1CN(C2CCCC2)C[C@H]1c1nc(-c2cccnc2)no1 | -5.6% | 31.6µM* | -0.5% | -1.8%
COc1ccc(-c2cc3c(=O)n(CCNC(=O)c4ccoc4)ccn3n2)cc1 | 22.4µM* | ? | -19.7% | -11.6%
COc1ccc(NC(=O)O[C@@H]2CC[C@]3(C)C(CC[C@@H](O)[C@H]3CC(=O)NCc3ccccc3OC)[C@]2(C)CO)cc1 (some centres undefined) | ? | i | -29.4% | -7.7%
O=C1c2c(nc(COc3cccc(C(F)(F)F)c3)n2Cc2ccccc2)NCCN1CC1CC1 | 50.1µM* | i | 35.5µM* | -8.1%
Cc1noc(C)c1-c1cc2cc(CO)oc2c(NCCN2CCOCC2)n1 | ? | i | ? | -9.2%[70.6 µM]
COC(=O)[C@@H]1Cc2ncn(Cc3ccc(Cl)cc3)c2CN1Cc1ccc(CO)o1 | ? | i | ? | -8.3%[70.6 µM]
O=C(NCc1cccc(C(F)(F)F)c1)C1CCN(Cc2ccccc2-c2ccccc2F)CC1 | 25.1µM* | . | ? | .
CC(C)CNC(=O)c1ccc(-c2nnc3ccc(NC(=O)C4CC4)cn23)cc1 | ? | i | -25.0% | 1.0%
COc1ccc2nc3n(c2c1)[C@@H](CNCC(C)(C)C)COC3 | ? | i | 31.6µM* | 2.8%[70.6 µM]
O=C(c1ccccc1F)N1CCC(C(=O)N2CCC(N3Cc4ccccc4C3=O)CC2)CC1 | ? | . | -14.5% | .
CCc1noc(-c2cn(C3CCN(C(=O)c4ccc5c(c4)OCO5)CC3)nn2)n1 | -10.6% | i | -4.8% | 0.9%
Cc1nn(-c2ccccc2)c2c1C(C1CC1)N(C1CN(C(=O)c3ccc(F)cc3)C1)C2=O (centres undefined) | 44.7µM* | . | ? | .
COc1cccc(-c2cc(C(=O)NCc3cccc(C(F)(F)F)c3)c3cnn(C)c3n2)c1 | 25.1µM* | . | ? | .
COc1ccc(Nc2ccc3c(n2)CN(Cc2ccc(F)cc2)C(=O)CO3)cn1 | 89.1µM* | i | ? | -23.3%[70.6 µM]
O=C(O)c1ccnc(-c2ccnc(NCC(O)c3ccccc3Cl)n2)c1 (centres undefined) | i | 31.6µM* | i | 2.0%
Cc1nn2c(c1-c1ccccc1OCc1ccccc1)N(C(=O)c1ccn(C)n1)CCC2 | -18.2%[172 µM] | i | ? | -0.2%[70.6 µM]
O=C(NCc1ccc2c(c1)OCO2)c1nc(-c2ccc(Cl)cc2)c2cnccn12 | -26.5% | 25.1µM* | -25.2% | 6.8%
Cc1ccncc1C(=O)N1CC[C@H](n2c(=O)n(C)c3cccnc32)C1 | -18.3% | . | -12.6% | .
SMILES | HEK293 tox | Luciferase inh | NIH3T3 tox | NPR1 antag
CCn1cc(-c2ccc(Cl)cc2)cc1C(=O)NCC(=O)OC | -32.7% | 39.8µM* | ? | 2.3%
CNC(=O)c1cc(-c2ccc(C)cc2)cc2c1OCCN2Cc1cccnc1 | ? | i | ? | 6.0%[70.6 µM]
O=C(NCCN[S+](=O)([O-])c1ccccc1)c1cccc(-c2ccc(C(F)(F)F)cc2)c1 | 10µM* | . | 22.4µM* | .
O=C1Nc2ccccc2CN(Cc2ccc(Cl)cc2)C12CCNC2 (centres undefined) | 50.1µM* | . | ? | .
COc1ccc(C(=O)Nc2ccc(C(O)[C@H]3COCC(=O)N3CC(C)C)cc2)cc1 (some centres undefined) | ? | 25.1µM* | 3.2%[174 µM] | -1.6%[70.6 µM]
CC(=O)N1CCN(c2nccc(Nc3ccccc3F)n2)CC1 | ? | . | -25.7%[138 µM] | .
CCn1cc(-c2ccc(Cl)cc2)cc1C(=O)N1CCCN(C)CC1 | 25.1µM* | i | 17.8µM* | -8.7%
CC(=O)N1CCN(C(=O)C2CCc3nnc(C4CCN(C(=O)NC(C)(C)C)CC4)n32)CC1 (centres undefined) | -18.7% | . | -18.2% | .
O=C(NC1CCCN(CCn2nc3n(c2=O)CCCC3)C1)c1ccncc1 (centres undefined) | -7.7% | . | -20.2% | .
COC(=O)[C@@H]1Cc2ncn(Cc3ccc(OC)cc3)c2CN1CCCc1ccccc1 | ? | i | ? | -25.2%[70.6 µM]
Cc1nc(-c2ccc(Cl)cc2)n(Cc2ccccc2F)c(=O)c1CCO | 44.7µM* | i | ? | 3.2%
CN1CC2(CCN(Cc3ccc(-c4ccc(Cl)cc4)o3)C2)OC1=O (centres undefined) | ? | i | ? | -13.3%
COc1ccc(Cl)cc1-c1ccc2c(c1)C(=O)N1CCN(C(=O)CN)C[C@H]1C(=O)N2 | ? | i | 100µM* | 2.8%[70.6 µM]
O=C(c1ccsc1)N1CC[C@@H]2COCCN(Cc3ccncc3)[C@@H]2C1 | -14.0% | . | -32.6% | .
CC(C)(O)CCc1cccc(C(=O)NCCCc2ccccn2)c1 | i | ? | -1.4% | 1.3%
O=C(NC1CCN(c2nccc(Nc3ccccc3Cl)n2)CC1)c1ccc(C(F)(F)F)cc1 | 39.8µM* | . | 31.6µM* | .
O=c1[nH]c(C2CCCN(Cc3cccc(-c4ccc(F)cc4F)c3)C2)nc2ccc(F)cc12 (centres undefined) | 39.8µM* | i | ? | ?
Cc1cc(C)n(CC(=O)N2C[C@@H](COc3ccccc3)[C@H](C(N)=O)C2)n1 | -0.3% | i | 1.5% | -12.3%
Cc1cc(Cn2cc3c4c(cccc42)[C@H](CC(C)C)N[C@H](C(=O)NCCN(C)C)C3)no1 | 35.5µM* | i | 22.4µM* | 6.3%
CCOC(=O)c1ccc(NC(=O)N2CCc3c(nc4cc[nH]n4c3=O)C2)cc1 | 8.8% | i | i | 1.0%
Cc1ccc(-c2cc(N3CCC(CNC(=O)c4cccc(N(C)C)c4)CC3)n[nH]2)cc1 | ? | ? | ? | -20.0%
CCc1nc2c(c(-c3ccc(O)cc3)n1)CCN(Cc1cccc(C(F)(F)F)c1)CC2 | 44.7µM* | i | 39.8µM* | ?
Cn1c(C(=O)N2CCNc3cnc(Nc4cccc(C(F)(F)F)c4)nc3C2)cc2ccccc21 | 39.8µM* | i | 39.8µM* | -30.0%
O=C(NCC1CCN(c2cc(-c3ccc(F)cc3)[nH]n2)CC1)c1c[nH]c2ccccc12 | ? | ? | 31.6µM* | -26.9%
COc1ccc(CN2C[C@H](O)C[C@H]2c2nc(-c3ccncc3)no2)cc1 | ? | i | -10.9%[174 µM] | -0.4%[70.6 µM]
